From PubChem BioAssay
Shn3 inh set2 = reduces Shn3 3'UTR luciferase signal in osteoblasts; Clone20 osteoblast Shn3 3'UTR firefly luciferase, 24 h; inhibition, % at 12.5 µM; 0.52% of 360,000 active; AID 588674;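 active means mean inhibition of at least 75% with every replicate also reaching 75%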;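 further: 0% = median of neutral control wells and 100% = pilot-screen positive control compound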
Beta cell apopt = blocks beta cell apoptosis; 0.8% of 300,000 active; protection from apoptosis, % (no concentration beside the values); AID 435005; INS-1E cytokine-induced death, ATP luminescence, 48 h; percent of positive-control rescue, neutral wells zero;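 active means Every replicate reaches about 75%, or at least half do and their mean reaches it too, limit read from the data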;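 further: 0% = cytokine-treated negative control wells and 100% = positive control rescue; higher means more ATP so stronger rescue from cytokine killing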
CSC inhib = cancer stem cell inhibition; inhibition, % at 7.5 µM; AID 2717; 1.1% of 300,000 active; cancer stem cell-like cells viability, luminescence; in the data active means inhibition above about 75%; tested in HMLE shEcad cells
Gli-Sufu antag = Gli-Sufu pathway antagonism; Sufu-KO-LIGHT fibroblasts, Gli luciferase reporter luminescence; inhibition, % at 5 µM; 0.74% of 340,000 active; AID 588413;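 active means inhibition above about 55%, limit read from the data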;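 further: 0% = DMSO-treated cells and 100% = wells with medium but no cells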
Mdm2 MdmX PPI = disrupts the human Mdm2-MdmX interaction; 3% of 330,000 active; AID 485346; inhibition, % at 8 µM; SaOS-2 split-luciferase Mdm2/MdmX complementation, luminescence; O15151+Q00987;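 active means inhibition of at least 50% at 8 µM in the primary screen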
PAX8 inh HTS = inhibitors of PAX8 transcriptional activity in RMG-I cells; RMG-I TPO-luciferase reporter, SteadyGlo, 24 h; inhibition, % at 12.6 µM; 1.2% of 360,000 active; AID 652154;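 active means mean replicate inhibition at least 60% with every replicate also reaching 60%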;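 further: luciferase light reporting Pax8 driven TPO promoter activity; plate controls were median of neutral control wells for no effect and mitoxantrone controls for full effect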
Mdm2-MdmX conf = human Mdm2/MdmX binding inhibition, confirmed; inhibition, % at 8 µM; shares compounds with Mdm2 MdmX PPI; luminescent assay; 55% of 10,000 active; in the data active means inhibition above about 40%
Full FLuc ctr = inhibits full-length luciferase, flagging false Mdm2/MdmX hits; AID 504607; 77% of 6,200 active; inhibition, % at 8 µM; shares compounds with Mdm2 MdmX PPI; SaOS-2 full-length luciferase counterscreen, luminescence;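 active means mean inhibition at 8 µM reaching about 37%, which flags the compound as non-specific, limit read from the data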;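 further: p53-null SaOS-2 cells with luciferase driven by a doxycycline-inducible promoter; compound on cells about two nights before reading with doxycycline added after day one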
Numbers without * were called inactive; / = no result given. Only some compounds are listed: those with a hit (about 4% of all), similar ones and a draw of the others.

SMILES	Shn3 inh set2	Beta cell apopt	CSC inhib	Gli-Sufu antag	Mdm2 MdmX PPI	PAX8 inh HTS	Mdm2-MdmX conf	Full FLuc ctr
COC(=O)c1c(C)oc2ccc(N(C(=O)Oc3ccccc3)S(=O)(=O)c3ccc(Cl)c([N+](=O)[O-])c3)cc12	13	0	63	7	96*	/	-12	/
O=C(CNc1ccc2ccccc2c1)N/N=C/C=C/c1cccc([N+](=O)[O-])c1	0	-6	28	0	82*	24	12	/
Cn1cccc1/C=C1\SC(=Nc2ccccc2)NC1=O	-103	7	52	-14	34	-25	/	/
CO[C@H]1CN(C)C(=O)c2cc(NC(=O)CC(F)(F)F)ccc2OC[C@H](C)N(C(C)=O)C[C@H]1C	/	/	/	/	/	14	/	/
Cc1ccccc1NC(=S)NCCC(c1ccccc1)c1ccccc1	-5	5	19	2	30	/	/	/
COc1ccc(OC)c(NC(=O)c2cc(OC(C)=O)cc(C(=O)Nc3cc(OC)ccc3OC)c2)c1	26	18	0	/	56*	7	13	/
O=[N+]([O-])c1ccc(S(=O)(=O)Nc2ccncc2)cc1	3	/	/	18	50*	-6	8	/
CCCCNc1c2c3c(cccc3n(C)c1=O)C(=O)c1ccccc1-2	-17	10	63	7	51*	/	33	/
S=C(NCCN(C1CCCCC1)C1CCCC1)Nc1cccc(Cl)c1	67	12	34	29	62*	17	37	63*
CCN(CC)CCOc1ccc(/C(=C(/Cl)c2ccccc2)c2ccccc2)cc1	9	33	101*	-6	69*	13	32	76*
O=C1C(=O)c2c(C(=O)c3ccccc3)coc2-c2ccccc21	0	101*	37	25	100*	/	5	/
Cc1cccc(C)c1NC(=O)Cn1cnc2c(=O)n(C)c(=O)n(C)c21	19	3	-9	2	2	-7	/	/
C[C@H](NC(=O)[C@@H]1[C@@H](CO)[C@@H]2Cn3c(cccc3=O)[C@@H]2N1Cc1ccncc1)c1ccccc1	/	/	/	/	/	-10	/	/
Cc1cc2cc(CCNC(=O)c3ccc(C)c([N+](=O)[O-])c3)c(=O)[nH]c2cc1C	18	-1	1	2	20	/	/	/
COc1cc(-c2nc3ccc4ccccc4c3c3c2CCC3)cc(OC)c1OC	12	32	30	3	62*	/	57*	57*
O=[N+]([O-])c1ccc(Cl)c2cccnc12	5	3	-16	-4	13	3	/	/
CC(=O)Nc1ccc(N2C(=O)CSC2c2ccc(F)cc2)cc1 (stereo unspecified)	2	-5	/	1	29	0	/	/
CCN(CC)c1ccc(/C=C(/C#N)c2nc3ccc(C)cc3[nH]2)c(OC(C)C)c1	13	48	-18	16	52*	/	44*	79*
COc1cc(C)ccc1OCC(=O)OCC(=O)c1[nH]c(C)c(C(C)=O)c1C	8	1	-9	6	-1	/	/	/
C[C@@H]1CN([C@H](C)CO)C(=O)c2cccc(NC(=O)C3CCOCC3)c2O[C@H]1CN(C)Cc1ccc2c(c1)OCO2	/	/	/	/	/	7	/	/
Cc1nn(-c2ccc([N+](=O)[O-])cc2)c2c1C(c1cccc(Br)c1)N1C(=N2)C(=O)Nc2ccccc21 (stereo unspecified)	15	/	9	18	60*	24	26	/
CC(C)COc1cccc(-c2cc(C(=O)N/N=C/c3ccncc3)c3ccccc3n2)c1	-19	19	-2	-44	81*	/	84*	47*
O=C(CCN1CCCCC1)NCC[C@@H]1CC[C@@H](NC(=O)C2CCOCC2)[C@H](CO)O1	/	/	/	/	/	-12	/	/
Cc1ccc(S(=O)(=O)n2cc(C=O)c3ccccc32)cc1	/	-3	11	-1	16	21	/	/
COc1cc(C(=O)NC2CCCCC2)ccc1OCc1ccc(Cl)cc1Cl	11	-1	7	3	58*	7	12	/
O=C(COc1ccc(-n2cnnn2)cc1)Nc1cc(Cl)cc(Cl)c1	23	/	/	-14	67*	/	34	/
O=C(C[C@H]1CC[C@H]2[C@@H](COC[C@H](O)CN2C(=O)c2ccccc2F)O1)N1CCN(c2ccccc2)CC1	/	/	/	/	/	-6	/	/
